# CIT2-GFP yeast = yeast TOR pathway CIT2-GFP modulation; S. cerevisiae CIT2-GFP strain, flow cytometry, 3 h; 100 means same as DMSO wells; GFP response vs DMSO, % at 10 µM; 0.065% of 320,000 active; AID 2029;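 active = GFP response relative to DMSO above a set limit, near the screen mean plus 3 SD, cut at about 150% in these data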;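 also: ratio of well median GFP fluorescence to mean of DMSO wells on the plate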
# LAP4-GFP MLPCN = alters LAP4-GFP fluorescence in TOR pathway yeast screen; AID 2023; GFP response vs DMSO, % at 10 µM; S. cerevisiae LAP4-GFP multiplex, flow cytometry GFP, 3 h; median GFP as percent of DMSO wells; 0.34% of 320,000 active;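 active = GFP response vs DMSO above a set limit, about the screen mean plus 3 SD, cut at about 150% in these data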
# RPL19A-GFP yeast = alters RPL19A-GFP fluorescence in TOR pathway yeast screen; S. cerevisiae RPL19A-GFP strain, flow cytometry, 3 h; stronger effect = lower value; percent response vs DMSO, % at 10 µM; 0.3% of 330,000 active; AID 2025;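 active = percent response vs DMSO below 50%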;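 also: median channel GFP fluorescence of the barcoded RPL19A-GFP strain; ratio of sample median GFP to plate DMSO average so 100% = DMSO; lower means less RPL19A-GFP as with rapamycin TOR inhibition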
# AGP1-GFP MLPCN = yeast TOR pathway AGP1-GFP modulation | S. cerevisiae AGP1-GFP multiplex flow cytometry, 3 h; GFP as percent of DMSO wells | GFP response vs DMSO, % at 10 µM | 0.02% of 320,000 active;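 active = GFP response relative to DMSO above a set limit, near screen average plus 3 SD, cut at about 150% in these data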;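 also: median GFP channel fluorescence of the gated AGP1 strain per well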
# MEP2 TOR yeast = yeast TOR pathway MEP2-GFP modulation | S. cerevisiae MEP2-GFP strain, flow cytometry GFP, 3 h; 100% = DMSO control level | AID 2016 | 0.51% of 330,000 active | GFP response vs DMSO, % at 10 µM;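 active = GFP response versus DMSO above a set limit, roughly screen mean plus 3 SD, cut at about 180% in these data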;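 also: median GFP fluorescence of the barcode-gated MEP2-GFP cells per well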
# LAP4 cherry2 = second confirmation of modulators of TOR reporter LAP4-GFP in yeast; shares compounds with LAP4-GFP MLPCN; S. cerevisiae LAP4-GFP strain, flow cytometry GFP, 3 h; GFP response vs DMSO, % at 10 µM; 20% of 590 active; AID 2621;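 active = GFP signal as percent of the solvent control above about 150%, meaning raised reporter expression, limit read from the data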;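 also: ratio of well median GFP fluorescence to plate DMSO mean so 100% = DMSO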
# MEP2 cherry2 = reconfirmed MEP2-GFP TOR pathway modulator in yeast. shares compounds with LAP4-GFP MLPCN. S. cerevisiae MEP2-GFP strain, flow cytometry GFP, 3 h. GFP response vs DMSO, % at 10 µM. 10% of 590 active. AID 2622;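 active = GFP signal above 150% of the solvent control wells, that is a rise of more than half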;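 also: median channel GFP fluorescence of all gated yeast cells per well; ratio of median GFP to plate DMSO average so 100% = DMSO level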
# RPL19A-GFP pick2 = reconfirmed modulator of RPL19A-GFP TOR reporter in yeast; GFP response vs DMSO, % at 10 µM; shares compounds with LAP4-GFP MLPCN; 3% of 590 active; S. cerevisiae RPL19A-GFP strain, flow cytometry GFP, 3 h; stronger effect = lower value; 100% means same as DMSO wells; AID 2623;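 active = under 65% GFP response relative to DMSO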;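 also: median GFP channel fluorescence per well over the all cells gate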
# CIT2 GFP CP2 = reconfirmed modulator of CIT2-GFP TOR reporter in yeast; shares compounds with LAP4-GFP MLPCN; S. cerevisiae CIT2-GFP strain, flow cytometry GFP, 3 h; DMSO control wells read 100%; GFP response vs DMSO, % at 10 µM; 8% of 590 active;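 active = GFP response vs DMSO above about 150%, limit read from the data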;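 also: median green fluorescence per well over all gated yeast cells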
# AGP1-GFP pick2 = yeast AGP1-GFP TOR reporter modulation, second cherry pick. shares compounds with LAP4-GFP MLPCN. S. cerevisiae AGP1-GFP strain, flow cytometry GFP, 3 h. percent response vs DMSO, % at 10 µM. 590 tested, under 10 active. AID 2643;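 active = over 150 percent of DMSO response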;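 also: median GFP channel fluorescence over all cells without mother daughter split; sample median GFP divided by mean DMSO control so 100% equals DMSO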
# Yeast autofluor = compound is autofluorescent in yeast s288c cells. AID 2757. fluorescence change (kMESF span) at 33 µM. 610 tested, under 10 active. shares compounds with LAP4-GFP MLPCN. S. cerevisiae s288c, 520 nm autofluorescence, flow cytometry, 3 h; stronger effect = higher value; zero means same as solvent-only cells;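 active = fluorescence span over the dose series, or activity score, above about 33, limit read from the data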
# * = called active by the depositor; ? = inconclusive; · = not tested or not shown; [ ] = remark or other dose. In the library only some 0.92% were active in any assay of this set; here they are far more common.
SMILES,CIT2-GFP yeast,LAP4-GFP MLPCN,RPL19A-GFP yeast,AGP1-GFP MLPCN,MEP2 TOR yeast,LAP4 cherry2,MEP2 cherry2,RPL19A-GFP pick2,CIT2 GFP CP2,AGP1-GFP pick2,others
Cc1cccc(NC(=O)CN2CCc3cc4c(cc3C2C)OCCCO4)c1 (stereo not given),96,112,95,101,89,·,·,·,·,·,
CC1C(=O)Nc2ccccc2N1C(=O)c1ccc(Cl)c(Cl)c1 (stereo not given),103,94,110,106,109,·,·,·,·,·,
CNC(=O)N(O)C1N(/N=C/c2ccc(C)cc2)C(=S)SC1(C)C (stereo not given),96,96,108,96,108,·,·,·,·,·,
CCCc1c(O)nc(SCCN(CC)CC)n(C(=O)c2ccccc2)c1=O,115,116,36*,28,248*,97,102,99,96,99,
O=C1CN(C(=O)N[C@@H](Cc2ccccc2)C(=O)N[C@@H](Cc2ccccc2)C(=O)O)c2ccccc2N1,93,102,99,97,102,·,·,·,·,·,
CC(C)C[C@]1(c2ccccc2)ON(c2ccccc2C(F)(F)F)C1=O,97,88,100,74,89,104,100,105,112,99,Yeast autofluor=-0.1
O=C(Nc1ccc2c(c1)OCO2)C1CCN(S(=O)(=O)c2ccc3c(c2)OCCO3)CC1,105,98,100,108,98,·,·,·,·,·,
CCC(=O)Nc1ccc(NC(=O)c2cc3ccccc3o2)cc1,105,107,104,110,103,·,·,·,·,·,Yeast autofluor=0.2
COc1ccccc1N1C(=O)c2cccc3c(C(=O)O)ccc(c23)C1=O,90,92,90,94,94,·,·,·,·,·,Yeast autofluor=0.2
O=C(NCC(=O)N1CCN(c2ccccc2O)CC1)C1CCCCC1,106,105,108,109,105,·,·,·,·,·,
Cc1occc1-c1nnc(SCC(=O)Nc2nc3ccccc3s2)o1,112,99,97,103,103,·,·,·,·,·,
CCCCOc1ccc(C(=O)NNC(=S)NC(=O)CC)cc1,77,299*,89,95,117,331*,155*,105,167*,108,Yeast autofluor=1.4
O=C(OCC(=O)N1CCN(C(=O)c2ccco2)CC1)c1cn(-c2ccccc2)nc1-c1ccccc1,92,100,90,103,102,·,·,·,·,·,
CN(C)/C=C1\C(=O)ON=C1c1ccccc1,98,91,98,97,102,·,·,·,·,·,
N/C(Cc1ccc(Cl)cc1)=N\OC(=O)c1ccc2ccccc2c1,102,98,107,103,108,·,·,·,·,·,
CCN(CC)c1ccc2c(c1)oc(=O)c1c(Cl)cc(=O)oc12,?,105,16*[may fluoresce violet],?,167,·,·,·,·,·,
O=c1oc(/C=C/c2ccc([N+](=O)[O-])s2)nc2ccccc12,161*,154*,116,103,185*,·,·,·,·,·,Yeast autofluor=13
CCOC(=O)CSC1=NC(=O)/C(=C/c2ccc(OC)cc2)S1,75,152*,94,93,96,·,·,·,·,·,Yeast autofluor=2.3
COCc1c(C(=O)N/N=C(/C)c2cccs2)nnn1-c1nonc1N,105,101,105,112,101,·,·,·,·,·,
Cc1ccc(/C(N)=N/OC(=O)c2ccc(F)cc2)cc1,170*,142,96,58,97,·,·,·,·,·,Yeast autofluor=0.3
